The record followed here is PubChem BioAssay (Tox21).

Values joined by “and” are separate entries in the source; they are usually repeats but may differ in a detail not shown here. Identical values can stand only once. Inconclusive results are not listed. The source holds several records for some structures; these can differ, active in one and inactive in another. Active and inactive are the calls of the source. The call rests on the fitted dose curve; in most records, active means well fitted curve in the direction sought with a large enough effect in the repeat runs; inconclusive means weak or mixed curves; inactive means no such curve, though single readings can be large; an effect the other way counts as inactive or inconclusive.

Assay [1] has as its target Cytochrome P450 2D6 (Homo sapiens) (UniProt P10635). As to the kind of experiment: Cytochrome P450 Family 2 Subfamily D Member 6 (CYP2D6) small molecule antagonists: luciferase reporter qHTS assay (AID 1671196). Further: nearly all actives have a fitted effect of over 50% in size. Further: potency means the concentration at half of the fitted maximal effect. On activity change, negative = inhibition: series mostly up to about 120 µM. Summed up: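 Chemicals tested for interference with CYP2D6 activity; proluciferin substrate, NADPH regeneration, 1 h at room temperature, luminescent detection.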
On the technique in general: A reporter such as luciferase makes a cellular process visible.

Assay [2] has as its target Cytochrome P450 2C19 (Homo sapiens) (UniProt P33261). Briefly: Cytochrome P450 Family 2 Subfamily C Member 19 (CYP2C19) small molecule antagonists: luciferase reporter qHTS assay (AID 1671197). Further: nearly all actives have a fitted effect of over 65% in size. Further: potency means the concentration at half of the fitted maximal effect. On activity change, negative = inhibition: series mostly up to about 120 µM. Summed up:
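Luminescent readout of CYP2C19 activity: luciferin product detected 20 min after adding detection reagent. Before that, compound and enzyme-substrate mix preincubated 10 min at room temperature; NADPH-regenerating system started a 1 h, 37C reaction. Ketoconazole as positive control.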

In assay [3] the target is Cytochrome P450 2C9 (Homo sapiens) (UniProt P11712). As to the kind of experiment: Cytochrome P450 Family 2 Subfamily C Member 9 (CYP2C9) small molecule antagonists: luciferase reporter qHTS assay (AID 1671198). Further: nearly all actives have a fitted effect of over 50% in size. Further: potency means the concentration at half of the fitted maximal effect. On activity change, negative = inhibition: series mostly up to about 120 µM. In short, it runs like this: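 Enzyme-substrate mix preincubated with compound 10 min at room temperature; reaction started with NADPH regeneration solution, 1 h 37C. Luminescent luciferin product read after 20 min detection reagent.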

The target in assay [4] is Cytochrome P450 1A2 (Homo sapiens) (UniProt P05177). Briefly: Cytochrome P450 Family 1 Subfamily A Member 2 (CYP1A2) small molecule antagonists: luciferase reporter qHTS assay (AID 1671199). Further: nearly all actives have a fitted effect of over 50% in size. Further: potency means the concentration at half of the fitted maximal effect. On activity change, negative = inhibition: series mostly up to about 120 µM. Summed up: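 Read-out is luminescence from luciferin detection reagent (20 min) proportional to CYP1A2 activity; compounds in DMSO preincubated 10 min with enzyme and proluciferin substrate, then NADPH regeneration solution, 1 h, room temperature.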

Assay [5] deals with Voltage-gated inwardly rectifying potassium channel KCNH2 (Homo sapiens) (UniProt Q12809). As to the kind of experiment: Human Ether-a-go-go-Related Gene (hERG) channel small molecule antagonists: fluorescence cell-based qHTS assay (AID 1671200).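 Further: hERG-expressing U2OS cells given a thallium stimulus after FluxOR II dye loading; series mostly up to about 77 µM; nearly all actives have a fitted effect of over 50% in size.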 In short, it runs like this: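 hERG-U2OS cells plated overnight at 37 C, loaded with FluxOR II dye 1 h at RT in dark; after 10 min, thallium stimulus added. Fluorescence (480/540 nm) read kinetically for 2 min at 1 s intervals.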
For orientation: Block of hERG is tested as a sign of cardiac risk.

Assay [6] concerns the target Cytochrome P450 3A4 (Homo sapiens) (UniProt P08684). Briefly: Cytochrome P450 Family 3 Subfamily A Member 4 (CYP3A4) small molecule antagonists: luciferase reporter qHTS assay (AID 1671201). Further: nearly all actives have a fitted effect of over 50% in size. Further: potency means the concentration at half of the fitted maximal effect. On activity change, negative = inhibition: series mostly up to about 120 µM. In short, it runs like this: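 P450-Glo CYP3A4 luminescent assay: compounds preincubated 10 min at room temperature with enzyme and proluciferin substrate, NADPH regeneration added, 1 h room-temperature reaction, stopped with luciferin detection reagent; luminescence read after 20 min. Ketoconazole positive control.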
On the % scale 0 is the no-effect control and ±100 the full control effect.

Sequence of Cytochrome P450 3A4 (Homo sapiens) (P08684 whole entry, looked up): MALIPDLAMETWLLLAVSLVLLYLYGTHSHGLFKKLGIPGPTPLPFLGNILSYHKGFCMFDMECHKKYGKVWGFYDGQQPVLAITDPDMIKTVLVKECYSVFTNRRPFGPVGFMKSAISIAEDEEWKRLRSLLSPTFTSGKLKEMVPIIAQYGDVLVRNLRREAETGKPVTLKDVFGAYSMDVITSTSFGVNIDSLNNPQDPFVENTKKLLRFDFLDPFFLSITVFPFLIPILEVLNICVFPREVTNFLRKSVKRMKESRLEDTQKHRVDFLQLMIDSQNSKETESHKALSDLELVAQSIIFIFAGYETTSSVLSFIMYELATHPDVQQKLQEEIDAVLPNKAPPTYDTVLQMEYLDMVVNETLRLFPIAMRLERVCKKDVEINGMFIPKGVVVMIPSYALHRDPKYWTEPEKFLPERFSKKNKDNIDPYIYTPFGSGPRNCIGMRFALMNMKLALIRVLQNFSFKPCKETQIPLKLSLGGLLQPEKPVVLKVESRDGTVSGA
Sequence of Cytochrome P450 1A2 (Homo sapiens) (P05177 whole entry, looked up): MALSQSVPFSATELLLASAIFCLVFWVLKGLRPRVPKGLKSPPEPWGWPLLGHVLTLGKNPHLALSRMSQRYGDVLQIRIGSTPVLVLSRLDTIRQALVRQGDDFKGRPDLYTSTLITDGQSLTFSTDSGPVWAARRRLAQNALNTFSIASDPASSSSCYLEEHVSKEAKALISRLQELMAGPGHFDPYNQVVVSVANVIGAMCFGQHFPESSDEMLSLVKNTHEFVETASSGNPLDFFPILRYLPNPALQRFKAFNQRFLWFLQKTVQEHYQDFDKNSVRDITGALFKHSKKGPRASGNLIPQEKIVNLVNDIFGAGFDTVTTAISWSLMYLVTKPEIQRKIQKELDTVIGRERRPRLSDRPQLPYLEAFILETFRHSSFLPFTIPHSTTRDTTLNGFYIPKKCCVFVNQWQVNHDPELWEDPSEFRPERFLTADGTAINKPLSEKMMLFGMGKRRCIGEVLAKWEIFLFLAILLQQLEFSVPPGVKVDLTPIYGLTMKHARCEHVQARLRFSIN
Sequence of Cytochrome P450 2D6 (Homo sapiens) (P10635 whole entry, looked up): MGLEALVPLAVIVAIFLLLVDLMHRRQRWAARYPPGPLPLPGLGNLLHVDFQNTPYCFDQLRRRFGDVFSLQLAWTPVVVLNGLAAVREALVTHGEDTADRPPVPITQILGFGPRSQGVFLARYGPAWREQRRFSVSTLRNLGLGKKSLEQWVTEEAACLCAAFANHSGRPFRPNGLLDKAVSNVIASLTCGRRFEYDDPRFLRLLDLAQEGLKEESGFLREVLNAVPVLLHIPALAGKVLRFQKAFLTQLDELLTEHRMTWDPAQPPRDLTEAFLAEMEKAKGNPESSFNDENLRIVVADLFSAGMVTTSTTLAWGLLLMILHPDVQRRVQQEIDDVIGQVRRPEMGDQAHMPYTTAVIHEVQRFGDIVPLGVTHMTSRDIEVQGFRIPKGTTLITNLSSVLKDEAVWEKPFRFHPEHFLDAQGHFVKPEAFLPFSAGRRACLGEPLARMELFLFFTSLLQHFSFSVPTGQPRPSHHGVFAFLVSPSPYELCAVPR
Sequence of Cytochrome P450 2C19 (Homo sapiens) (P33261 whole entry, looked up): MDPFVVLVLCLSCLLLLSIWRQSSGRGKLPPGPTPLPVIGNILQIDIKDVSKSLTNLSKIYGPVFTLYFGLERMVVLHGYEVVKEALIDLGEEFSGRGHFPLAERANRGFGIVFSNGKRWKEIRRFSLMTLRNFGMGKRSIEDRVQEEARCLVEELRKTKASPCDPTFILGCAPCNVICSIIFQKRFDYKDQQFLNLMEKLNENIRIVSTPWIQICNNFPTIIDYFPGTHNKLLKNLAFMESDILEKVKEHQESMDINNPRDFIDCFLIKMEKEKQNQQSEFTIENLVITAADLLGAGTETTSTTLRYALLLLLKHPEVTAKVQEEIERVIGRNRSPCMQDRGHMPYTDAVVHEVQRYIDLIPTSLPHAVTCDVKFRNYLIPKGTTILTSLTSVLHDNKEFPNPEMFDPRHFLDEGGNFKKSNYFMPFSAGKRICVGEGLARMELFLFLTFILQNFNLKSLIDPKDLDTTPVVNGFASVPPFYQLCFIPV
Sequence of Voltage-gated inwardly rectifying potassium channel KCNH2 (Homo sapiens) (Q12809 whole entry, looked up): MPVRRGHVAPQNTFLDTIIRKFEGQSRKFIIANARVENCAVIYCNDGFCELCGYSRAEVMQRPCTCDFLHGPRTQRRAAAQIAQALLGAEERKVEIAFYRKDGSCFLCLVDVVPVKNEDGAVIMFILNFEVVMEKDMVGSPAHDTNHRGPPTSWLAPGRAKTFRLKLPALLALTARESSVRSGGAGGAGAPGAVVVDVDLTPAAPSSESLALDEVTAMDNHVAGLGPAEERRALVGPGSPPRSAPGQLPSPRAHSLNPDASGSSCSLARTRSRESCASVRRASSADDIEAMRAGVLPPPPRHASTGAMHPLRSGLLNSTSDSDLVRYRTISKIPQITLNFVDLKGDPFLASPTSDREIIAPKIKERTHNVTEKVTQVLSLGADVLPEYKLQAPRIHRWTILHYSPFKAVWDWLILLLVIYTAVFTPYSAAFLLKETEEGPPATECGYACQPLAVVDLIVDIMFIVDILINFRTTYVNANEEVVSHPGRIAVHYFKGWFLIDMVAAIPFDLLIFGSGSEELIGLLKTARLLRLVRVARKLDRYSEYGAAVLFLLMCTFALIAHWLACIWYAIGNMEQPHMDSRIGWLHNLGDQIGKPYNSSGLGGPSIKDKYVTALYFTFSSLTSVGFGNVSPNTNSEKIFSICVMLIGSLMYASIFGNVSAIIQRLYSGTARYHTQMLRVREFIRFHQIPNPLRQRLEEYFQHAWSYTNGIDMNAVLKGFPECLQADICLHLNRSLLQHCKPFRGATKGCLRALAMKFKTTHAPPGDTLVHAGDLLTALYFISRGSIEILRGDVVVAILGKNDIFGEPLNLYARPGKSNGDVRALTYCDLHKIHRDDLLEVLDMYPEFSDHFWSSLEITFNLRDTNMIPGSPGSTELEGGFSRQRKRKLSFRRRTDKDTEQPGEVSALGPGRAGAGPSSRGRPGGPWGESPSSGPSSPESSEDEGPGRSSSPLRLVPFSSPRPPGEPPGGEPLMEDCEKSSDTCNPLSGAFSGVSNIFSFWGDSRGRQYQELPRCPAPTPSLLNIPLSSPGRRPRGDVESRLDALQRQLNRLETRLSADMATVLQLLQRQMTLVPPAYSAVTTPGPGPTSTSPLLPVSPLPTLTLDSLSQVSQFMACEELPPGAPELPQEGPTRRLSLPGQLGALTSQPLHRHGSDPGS
Sequence of Cytochrome P450 2C9 (Homo sapiens) (P11712 whole entry, looked up): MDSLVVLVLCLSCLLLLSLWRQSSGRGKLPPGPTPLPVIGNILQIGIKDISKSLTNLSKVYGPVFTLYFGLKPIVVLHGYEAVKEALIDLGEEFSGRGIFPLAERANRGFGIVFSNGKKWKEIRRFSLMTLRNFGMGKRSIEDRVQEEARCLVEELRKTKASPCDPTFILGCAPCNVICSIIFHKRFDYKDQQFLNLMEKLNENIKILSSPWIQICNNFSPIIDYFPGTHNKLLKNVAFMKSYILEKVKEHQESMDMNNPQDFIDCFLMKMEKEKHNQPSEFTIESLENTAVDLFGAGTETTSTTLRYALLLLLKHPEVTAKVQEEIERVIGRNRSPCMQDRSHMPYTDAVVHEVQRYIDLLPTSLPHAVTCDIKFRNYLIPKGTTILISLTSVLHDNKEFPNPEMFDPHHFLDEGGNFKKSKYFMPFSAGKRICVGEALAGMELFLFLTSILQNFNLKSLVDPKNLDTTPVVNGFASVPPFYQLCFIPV

As to `CCO[Si](CCC#N)(OCC)OCC`, the Potency entry in assay [1], in assay [2], in assay [3], in assay [4], in assay [5] and in assay [6] was “inactive” throughout.

`CC(=O)OC1CC(C)OC(C)O1` (stereo unspecified): the Potency result in assay [1], in assay [3], in assay [4], in assay [5] and in assay [6] was “inactive” in each case. In assay [2], the Potency was 70.1 µM (active) and inactive.

Regarding `CC(C)(C#N)c1cc(Cn2cncn2)cc(C(C)(C)C#N)c1`, the Potency result in assay [1] and in assay [5] was “inactive” throughout. Further, the Potency is 21.8 µM (active) and 15.5 µM (active) in assay [2]; 9.75 µM (active) and 8.71 µM (active) in assay [3]; 9.75 µM (active) and 15.5 µM (active) in assay [4].

With `CCc1ccccc1CC`, the Potency result in assay [1], in assay [3], in assay [5] and in assay [6] was “inactive” each time. Besides, the activity change, negative = inhibition in assay [2] was 2.36% [at 23.6 µM] (inactive); in assay [4], -28.6% [at 23.6 µM] (inactive).

Regarding `CCOCC(=O)O`, the Potency in assay [1] was 32.4 µM (active) and 31.7 µM (active). For the same compound, the Potency result in assay [2], in assay [3], in assay [4], in assay [5] and in assay [6] was “inactive” throughout.

Take `CC(=O)Oc1ccc(C)cc1`: the Potency result in assay [1], in assay [2], in assay [3], in assay [4], in assay [5] and in assay [6] was “inactive” throughout.

Regarding `C[C@]12CC[C@@H]3c4ccc(O)cc4CC[C@H]3[C@@H]1C[C@@H](O)[C@@H]2O`, the Potency entry in assay [1], in assay [2], in assay [3], in assay [5] and in assay [6] was “inactive” each time. For the same compound, the Potency in assay [4] was 31.7 µM (active) and inactive.

Regarding `CCCCCCCO`, the Potency result in assay [1], in assay [3], in assay [4], in assay [5] and in assay [6] was “inactive” in each case. In assay [2], the Potency was 72 µM (active) and inactive.

In the case of `COCCCN`, the Potency result in assay [1], in assay [2], in assay [3], in assay [4], in assay [5] and in assay [6] was “inactive” throughout.

In the case of `OCc1cccc(Oc2ccccc2)c1`, the Potency was 28.7 µM (active) in assay [1]; 10.2 µM (active) and 22.4 µM (active) in assay [2]; 56.4 µM (active) in assay [3]; 20.3 µM (active) and 39.9 µM (active) in assay [4]. Also, the Potency entry in assay [5] and in assay [6] was “inactive” each time.

For `C=C(C)CNCC`, the Potency in assay [1] was 31.2 µM (active) and inactive. Also, the Potency result in assay [2], in assay [3], in assay [4], in assay [5] and in assay [6] was “inactive” in each case.

As for `CCCCCCO`, the Potency entry in assay [1], in assay [2], in assay [3], in assay [4], in assay [5] and in assay [6] was “inactive” in each case.

Take `CCCCCCCCCCO`: the Potency entry in assay [1], in assay [2], in assay [3], in assay [5] and in assay [6] was “inactive” in each case. Further, in assay [4], the Potency result is “inactive and 31.7 µM (active)”.

Take `O=C(OCC1CCC2OC2C1)C1CCC2OC2C1` (stereo unspecified): the Potency in assay [1] is 16.6 µM (active) and inactive; in assay [3], 71 µM (active). The Potency entry in assay [2] and in assay [5] was “inactive” each time.

`CC(C)c1cccc(C(C)C)c1`: the Potency result in assay [1], in assay [3], in assay [4], in assay [5] and in assay [6] was “inactive” each time.

With `CCNc1ccccc1`, the Potency result in assay [1], in assay [5] and in assay [6] was “inactive” in each case. Moreover, the Potency in assay [2] is 25.6 µM (active); in assay [4], 32.3 µM (active) and inactive.

On to `CCCCCCCCCCCCCCCC(=O)OC(C)C`, for which the Potency result in assay [1], in assay [2], in assay [3], in assay [4], in assay [5] and in assay [6] was “inactive” throughout.

As to `CN(C)c1ccc(Cc2ccc(N(C)C)cc2)cc1`, the Potency was 40.1 µM (active) in assay [1]; 179 nM (active) and 356 nM (active) in assay [2]; 12.7 µM (active) and 31.7 µM (active) in assay [3]; 2.26 µM (active) and 5.03 µM (active) in assay [4]; 35.7 µM (active) and 15.9 µM (active) in assay [6].

For `Cc1ccc2ncccc2c1`, the Potency result in assay [1], in assay [2], in assay [5] and in assay [6] was “inactive” each time. Moreover, in assay [4], the Potency is 39.9 µM (active) and inactive.

As to `CCCCCCCCCCN`, the Potency was 35.8 µM (active) and 12.6 µM (active) in assay [1]; 7.14 µM (active) and 5.64 µM (active) in assay [2]; 31.9 µM (active) and 31.7 µM (active) in assay [4]. For the same compound, the Potency result in assay [5] and in assay [6] was “inactive” in each case.

Consider `C=C(C)[C@H]1CC=C(C)C(=O)C1`, for which the Potency in assay [1] was 18.2 µM (active) and inactive. The Potency result in assay [2], in assay [3], in assay [4], in assay [5] and in assay [6] was “inactive” in each case.

As for `O=C(O)c1ccc(C(=O)O)c(C(=O)O)c1`, the Potency result in assay [2], in assay [3], in assay [4], in assay [5] and in assay [6] was “inactive” in each case.

For the compound `CCOCCOCCOCCO`, the Potency entry in assay [1], in assay [5] and in assay [6] was “inactive” in each case. In addition, the Potency in assay [2] is 82.4 µM (active) and inactive.

For the compound `CC(C)OP(=O)(CP(=O)(OC(C)C)OC(C)C)OC(C)C`, the Potency in assay [2] was 35.6 µM (active) and inactive. Also, the Potency entry in assay [3], in assay [4] and in assay [5] was “inactive” in each case.

In the case of `CCOC(=O)c1ccc(N)cc1`, the Potency is 39.9 µM (active) and inactive in assay [2]; 35.6 µM (active) in assay [3]; 12.6 µM (active) in assay [4]. Besides, the Potency result in assay [5] and in assay [6] was “inactive” in each case.

As for `CC(=O)OCCOC(C)=O`, the Potency entry in assay [1], in assay [2], in assay [3], in assay [5] and in assay [6] was “inactive” each time.

With `OCc1ccccc1`, the Potency result in assay [1], in assay [4], in assay [5] and in assay [6] was “inactive” in each case. In addition, the Potency in assay [2] is 35.1 µM (active).
